Laboratory results reported in PubChem BioAssay.
Inconclusive results are not listed. Active and inactive are the calls of the source.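 Rule for the calls, unless noted: active = inhibition over a set limit, the all-compound mean plus 3 SD, in both replicate runs; inconclusive = over that limit in just one replicate run; inactive = at or under that limit in both runs.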

Key:
[1] = reducers of endogenous Her2 protein level, primary screen, SKBR3 breast tumor cells, AlphaScreen, ATP viability (AID 461;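 active = Her2 level under about 52% in both replicate screens, with viability over 70% of control, limit read from the data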;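 for Her2 level: lower value means less Her2 protein in the cells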;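 for viability: percent of carrier control wells set as 100% viability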); conditions: 18-24 h, measured here: SKBR3 viability, ATP luminescence, at 10 µM
[2] = biological target: Receptor tyrosine-protein kinase erbB-2 (Homo sapiens) (UniProt P04626); experiment: as above; conditions: 18-24 h, at 10 µM, stronger effect = lower value
Sequence of Receptor tyrosine-protein kinase erbB-2 (Homo sapiens) (P04626 whole entry, looked up): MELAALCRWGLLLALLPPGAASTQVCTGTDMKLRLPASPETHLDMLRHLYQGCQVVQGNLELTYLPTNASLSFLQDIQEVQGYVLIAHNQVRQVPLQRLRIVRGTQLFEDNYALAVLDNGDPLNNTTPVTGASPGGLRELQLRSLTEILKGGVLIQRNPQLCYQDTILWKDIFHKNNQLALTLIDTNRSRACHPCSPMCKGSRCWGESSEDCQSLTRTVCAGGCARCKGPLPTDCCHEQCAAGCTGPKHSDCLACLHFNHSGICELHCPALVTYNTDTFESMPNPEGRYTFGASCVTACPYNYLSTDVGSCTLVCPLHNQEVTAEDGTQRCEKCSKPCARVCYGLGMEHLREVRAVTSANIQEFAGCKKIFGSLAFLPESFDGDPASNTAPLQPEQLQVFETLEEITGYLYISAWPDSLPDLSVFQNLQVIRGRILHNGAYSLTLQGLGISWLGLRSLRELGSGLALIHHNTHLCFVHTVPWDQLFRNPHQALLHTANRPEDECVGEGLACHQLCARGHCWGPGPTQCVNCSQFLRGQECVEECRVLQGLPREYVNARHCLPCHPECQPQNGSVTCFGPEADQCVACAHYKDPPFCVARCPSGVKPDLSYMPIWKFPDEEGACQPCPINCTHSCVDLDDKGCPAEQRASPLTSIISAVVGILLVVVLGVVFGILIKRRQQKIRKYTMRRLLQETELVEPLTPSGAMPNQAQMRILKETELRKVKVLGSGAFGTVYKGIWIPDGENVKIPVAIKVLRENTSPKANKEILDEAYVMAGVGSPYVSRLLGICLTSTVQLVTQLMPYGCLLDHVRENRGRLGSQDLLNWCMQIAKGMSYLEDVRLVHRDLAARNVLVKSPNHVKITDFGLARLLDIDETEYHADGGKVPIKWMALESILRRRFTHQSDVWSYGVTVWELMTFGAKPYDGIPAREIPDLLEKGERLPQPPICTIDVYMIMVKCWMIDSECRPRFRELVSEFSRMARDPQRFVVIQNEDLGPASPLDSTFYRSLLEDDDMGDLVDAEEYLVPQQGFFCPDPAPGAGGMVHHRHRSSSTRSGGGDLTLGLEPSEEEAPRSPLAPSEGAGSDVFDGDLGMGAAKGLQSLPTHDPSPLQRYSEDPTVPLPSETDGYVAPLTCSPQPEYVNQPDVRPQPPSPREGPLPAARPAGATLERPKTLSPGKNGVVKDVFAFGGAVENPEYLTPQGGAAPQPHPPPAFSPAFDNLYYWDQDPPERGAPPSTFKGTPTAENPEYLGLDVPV

[3] = SK-BR-3 cell growth inhibitors, pilot screen, 24 h, human (AID 572;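 active = viability at or below 10% of carrier control in both of two separate runs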;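 note: compound exposure lasted between 18 and 24 h rather than exactly 24 h; 100% = carrier-treated control wells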); conditions: SK-BR-3 viability, CellTiter-Glo luminescence, at 10 µM, stronger effect = lower value
[4] = HUVEC growth inhibition – cell-based, human, primary screen (AID 575;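 active = viability at or below 30% in both replicate assays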;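 note: 100% = median of untreated cell wells with 0.1% DMSO on each plate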); conditions: HUVEC proliferation, CellTiter-Glo luminescence, 72 h; at 10 µM; stronger effect = lower value
[5] = growth inhibitors of H69AR lung tumor, primary screen, human, duplicate replicates (AID 580;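 active = viability at or under a set limit in both replicates, limit being median viability minus 3 SD, cut at about 48% in these data, passing the limit was not always enough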;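 note: 100% = mean luminescence of untreated wells and 0% = no signal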); conditions: H69AR lung tumor cells viability, ATP luminescence, 72 h; at 10 µM; stronger effect = lower value
[6] = reversal of MRP1-mediated doxorubicin resistance, pilot screen, H69AR cells, doxorubicin co-treatment (AID 601;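 active = viability loss from added drug above about 55%, and viability with drug at most 40%, in both replicates, limit read from the data, passing the limit was not always enough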); conditions: CellTiter-Glo, 72 h, at 10 µM; for differential viability (reversal): stronger effect = higher value
[7] = 384-well plate pilot, post-Golgi transport modulator project, inhibition of yeast transport mutant growth (AID 636; in the data active = inhibition above about 31%); conditions: absorbance 615 nm, about 18 h, stronger effect = higher value
[8] = growth suppression of yeast trafficking mutant, preliminary HTS, modulators of trafficking downstream of Golgi apparatus project, 1536-format plate, OD 615 nm (AID 637; in the data active = inhibition above about 30%); conditions: yeast transport mutant growth, absorbance 615 nm, 18 h; stronger effect = higher value
[9] = OD615 S. cerevisiae growth inhibition, permissive medium, pilot counter-assay, permissive growth control for S. cerevisiae lifespan shortening project (AID 705;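 active = growth inhibition above 25% in both replicates, a cutoff set 3 SD above the mean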); conditions: OD615, 24 h, at 10 µM, stronger effect = higher value
[10] = Restrictive medium S. cerevisiae growth inhibition, OD615, pilot screen of yeast lifespan reduction project, restrictive growth control (AID 706;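 active = growth inhibition above a set limit, 3 SD over mean compound inhibition, in both replicates, cut at about 43% in these data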;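 note: modified DeaD lifespan yeast strain shifted to restrictive glucose medium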); conditions: OD615, 48 h, at 10 µM, stronger effect = higher value
[11] = viability gain of MRP-1-high H69AR cells under doxorubicin, pilot screen, MRP-1 activator project, CellTiter-Glo, duplicate (AID 807;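 active = viability increase at or above a cutoff of the median across tested compounds plus 3 SD, cut at about 8.5% in these data, passing the limit was not always enough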;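 note: compound pretreatment 18-22 h then 72 h combined with doxorubicin; 0% = doxorubicin alone and 100% = vehicle without doxorubicin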); conditions: H69AR viability with doxorubicin, CellTiter-Glo luminescence; at 10 µM; stronger effect = higher value
[12] = growth suppression of beta-catenin knockout HCT116, pilot screen, human colon tumor cells (AID 823;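 active = cell viability at or below a set limit in both duplicate runs, the limit being the all-compound median minus 4 SD, cut at about 23% in these data, passing the limit was not always enough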;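 note: 0% = wells killed by 20 µM Hyamine and 100% = untreated DMSO cell wells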); conditions: CellTiter-Glo, 60 h, at 10 µM, stronger effect = lower value
[13] = growth suppression of PTEN-deleted HCT116, pilot screen, cell-based, HCT116 clonal line, CellTiter-Glo (AID 824;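 active = viability at or below 27.92% in each of two runs, the all-compound median minus 4 SD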;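 note: 0% = 20 µM Hyamine control and 100% = vehicle cell control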); conditions: 60 h, at 10 µM, stronger effect = lower value
[14] = inhibitors of the yeast RAM network, pilot screen, dse1pr::URA3 reporter, 5-FOA selection (AID 869);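 note: 0% = DMSO wells with no growth and 100% = 10 µM 1-NA-PP1 with full growth; RAM network block rescues cells from 5-FOA so hits raise OD615 growth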; conditions: S. cerevisiae dse1pr::URA3 5-FOA growth, OD615, 2 d; at 10 µM; stronger effect = higher value; strain carries analog-sensitive mutant Cbk1 kinase
[15] = RAM signaling pathway blockade in yeast – S. cerevisiae, Pdr1DBD-CYC8 efflux-inhibited sensitized strain, primary screen (AID 1298;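 active = RAM network inhibition above 8.4% in each of two replicates, 3 SD over the compound average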;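 note: 0% = DMSO untreated cells without growth and 100% = 10 µM 1-NA-PP1 full growth; higher means more yeast growth rescued from 5-FOA killing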); conditions: S. cerevisiae cbk1-as DSE1-URA3 strain, 5-FOA growth OD615, 2 d; at 50 µM; stronger effect = higher value
[16] = H69AR cells + 2 uM doxorubicin, measured here: viability with 2 uM doxorubicin, stronger effect = lower value
[17] = H69AR cells, compound alone cytotoxicity

Structure (SMILES) | viability [1] [%] | Her2 level [2] | viability [3] | viability [4] | viability [5] | differential viability (reversal) ([6]; H69AR cells + 2 uM doxorubicin) | viability [6, 16] [%] | viability [6, 17] [%] | inhibition [7] | inhibition [8] | growth inhibition [9] | growth inhibition [10] | viability increase [11] | viability [12] | viability [13] | inhibition [14] | RAM network inhibition [15]
C=CCSc1nc(N)c2c(C)c(C)sc2n1 | 98.5 | 70.5% (inactive) | 98.5% (inactive) | 86.5% (inactive) | 88% (inactive) | 4.54% (inactive) | 83.5 | 88 | -0.52% (inactive) | -8.33% (inactive) | -10.6% (inactive) | -14% (inactive) | -3.58% (inactive) | 95.3% (inactive) | 92.4% (inactive) | 0.34% (inactive) | 8.79% (inactive)
C=CCSc1nnc(-c2cccnc2)o1 | 95 | 99.5% (inactive) | 95% (inactive) | 103% (inactive) | 96.9% (inactive) | 9.17% (inactive) | 87.8 | 96.9 | -5.6% (inactive) | 9% (inactive) | -1.77% (inactive) | 7.71% (inactive) | -1.02% (inactive) | 101% (inactive) | 101% (inactive) | 0.94% (inactive) | 0.16% (inactive)
O=C(CCN1C(=O)c2ccccc2C1=O)Nc1ccc(F)cc1 | 108 | 76% (inactive) | 108% (inactive) | 116% (inactive) | 104% (inactive) | 12.9% (inactive) | 90.6 | 104 | -1.95% (inactive) | -7% (inactive) | -8.49% (inactive) | -11.6% (inactive) | 3.01% (inactive) | 107% (inactive) | 110% (inactive) | 1.6% (inactive) | -0.26% (inactive)
COc1cccc2cc(C(=O)N3CCN(c4ccc(C)cc4C)CC3)c(=O)oc12 | 116 | 110% (inactive) | 116% (inactive) | 93.7% (inactive) | 96.5% (inactive) | 7.98% (inactive) | 88.5 | 96.5 | -3.6% (inactive) | -6.67% (inactive) | -7.67% (inactive) | 5.05% (inactive) | -2.99% (inactive) | 85.3% (inactive) | 74.3% (inactive) | -0.005% (inactive) | 1.18% (inactive)
COCCOC(=O)C1=C(C)OC(N)=C(C#N)C1c1ccc2c(c1)OCO2 (stereo not drawn) | 98 | 91.5% (inactive) | 98% (inactive) | 93.7% (inactive) | 84.8% (inactive) | 4.96% (inactive) | 79.8 | 84.8 | -3.12% (inactive) | -7.5% (inactive) | 2.33% (inactive) | -2.95% (inactive) | -1.47% (inactive) | 106% (inactive) | 105% (inactive) | 0.465% (inactive) | 3.07% (inactive)
CC(=O)NC(CCS(C)(=O)=O)C(=O)Nc1cccc(C)c1 (stereo not drawn) | 88.5 | 121% (inactive) | 88.5% (inactive) | 89.3% (inactive) | 94.1% (inactive) | 1.42% (inactive) | 92.7 | 94.1 | 1.87% (inactive) | 1.83% (inactive) | -12.4% (inactive) | -11.9% (inactive) | 0.75% (inactive) | 103% (inactive) | 100% (inactive) | 1.04% (inactive) | 2.51% (inactive)
C=CCn1c(SCc2cccc(C#N)c2)nnc1-c1ccccc1O | 86.5 | 102% (inactive) | 86.5% (inactive) | 85.9% (inactive) | 92.4% (inactive) | 0.595% (inactive) | 91.8 | 92.4 | -4.4% (inactive) | -1.5% (inactive) | 4.16% (inactive) | 3.15% (inactive) | -4.01% (inactive) | 96.2% (inactive) | 88.4% (inactive) | 2.62% (inactive) | 8.45% (inactive)
O=C(NCCCN1CCOCC1)c1cc(-c2ccc(O)cc2)on1 | 100 | 87.5% (inactive) | 100% (inactive) | 83.7% (inactive) | 94.8% (inactive) | 5.84% (inactive) | 89 | 94.8 | -6.4% (inactive) | -4% (inactive) | -9.88% (inactive) | -16.8% (inactive) | -6.65% (inactive) | 92.3% (inactive) | 93.7% (inactive) | -0.505% (inactive) | 0.12% (inactive)
CC(C)C(C(=O)Nc1ccc2c(c1)OCCO2)N1C(=O)c2ccccc2C1=O (stereo not drawn) | 91 | 102% (inactive) | 91% (inactive) | 99.8% (inactive) | 104% (inactive) | 8.75% (inactive) | 94.8 | 104 | 0.77% (inactive) | -10.7% (inactive) | -11.7% (inactive) | -13.3% (inactive) | -0.14% (inactive) | 99.1% (inactive) | 97.7% (inactive) | 1.34% (inactive) | 2.58% (inactive)
COCCOC(=O)C1=C(C)N=c2s/c(=C\c3cccs3)c(=O)n2C1c1cccs1 (stereo not drawn) | 91.5 | 77% (inactive) | 91.5% (inactive) | 82.4% (inactive) | 71.9% (inactive) | -4.05% (inactive) | 75.9 | 71.9 | -6.89% (inactive) | -8.17% (inactive) | -9.14% (inactive) | 1.78% (inactive) | -0.91% (inactive) | 86.3% (inactive) | 82.7% (inactive) | 2.83% (inactive) | 6.91% (inactive)
CC1(C)CC(=O)c2cnc(NC(=O)Cc3ccc(Cl)cc3)nc2C1 | 71.5 | 96.5% (inactive) | 71.5% (inactive) | 96.2% (inactive) | 100% (inactive) | 10.6% (inactive) | 89.6 | 100 | -9.46% (inactive) | -0.98% (inactive) | -5.41% (inactive) | -16.6% (inactive) | 2.03% (inactive) | 94.4% (inactive) | 90.6% (inactive) | 2.17% (inactive) | 5.3% (inactive)
COc1ccc(S(=O)(=O)Cc2ccc(C(=O)N3CCOCC3)o2)cc1 | 106 | 126% (inactive) | 106% (inactive) | 94.2% (inactive) | 99.5% (inactive) | -1.56% (inactive) | 101 | 99.5 | 0% (inactive) | -0.83% (inactive) | -4.55% (inactive) | -13.3% (inactive) | -0.14% (inactive) | 111% (inactive) | 99.2% (inactive) | 0.96% (inactive) | 1.62% (inactive)
Cc1ccc(-n2ncc3c(N4CCCC(C)C4)ncnc32)c(C)c1 (stereo not drawn) | 104 | 78.5% (inactive) | 104% (inactive) | 60.2% (inactive) | 61.6% (inactive) | 38.2% (inactive) | 23.4 | 61.6 | -5.07% (inactive) | 8% (inactive) | -2.59% (inactive) | 10% (inactive) | -8.5% (inactive) | 80.5% (inactive) | 80.4% (inactive) | 0.12% (inactive) | 2.4% (inactive)
CCOc1ccc(NC2c3ccccc3C(=O)N2Cc2ccco2)cc1 (stereo not drawn) | 83.5 | 96.5% (inactive) | 83.5% (inactive) | 98.7% (inactive) | 96.2% (inactive) | -2.58% (inactive) | 98.8 | 96.2 | 5% (inactive) | 7.83% (inactive) | 3.67% (inactive) | 6.9% (inactive) | -0.75% (inactive) | 92.6% (inactive) | 85.4% (inactive) | 1.4% (inactive) | 5.57% (inactive)
CCOC(=O)CN(C(=O)c1ccccc1)c1ccccc1C | 93 | 108% (inactive) | 93% (inactive) | 104% (inactive) | 109% (inactive) | 15.2% (inactive) | 94 | 109 | 0.78% (inactive) | -11% (inactive) | -12.9% (inactive) | 6.67% (inactive) | -0.66% (inactive) | 91.8% (inactive) | 94.2% (inactive) | 0.91% (inactive) | 1.96% (inactive)
c1ccc2c(c1)nc(NC1CCCCC1)c1nncn12 | 98.5 | 109% (inactive) | 98.5% (inactive) | 86.6% (inactive) | 90.8% (inactive) | 19.9% (inactive) | 70.9 | 90.8 | -5% (inactive) | -1.17% (inactive) | -8.94% (inactive) | -7.48% (inactive) | -6.65% (inactive) | 89.9% (inactive) | 83.3% (inactive) | 0.325% (inactive) | 2.5% (inactive)
COc1cccc(C2=NOC(C(=O)N3CCN(c4ccccc4)CC3)C2)c1OC (stereo not drawn) | 104 | 97.5% (inactive) | 104% (inactive) | 95.9% (inactive) | 86.5% (inactive) | -12% (inactive) | 98.5 | 86.5 | -6.13% (inactive) | 0% (inactive) | -7.02% (inactive) | -5.35% (inactive) | 2.2% (inactive) | 93.6% (inactive) | 96.5% (inactive) | -0.58% (inactive) | 1% (inactive)
COc1ccc(C2CC(c3ccc(C)cc3)Nc3ncnn32)cc1 (stereo not drawn) | 106 | 96.5% (inactive) | 106% (inactive) | 105% (inactive) | 101% (inactive) | 14.9% (inactive) | 86.1 | 101 | -0.27% (inactive) | 3.28% (inactive) | 2% (inactive) | 20% (inactive) | -0.88% (inactive) | 104% (inactive) | 88.7% (inactive) | 1.41% (inactive) | 0.05% (inactive)
CCOC(=O)N1CCC(N2C(=O)c3ccccc3C2Nc2cc(Cl)c(OC)cc2OC)CC1 (stereo not drawn) | 92.5 | 114% (inactive) | 92.5% (inactive) | 91.6% (inactive) | 78.2% (inactive) | 14% (inactive) | 64.2 | 78.2 | -4.8% (inactive) | 0.83% (inactive) | 3.33% (inactive) | 4.05% (inactive) | -4.45% (inactive) | 77.8% (inactive) | 76% (inactive) | 0.285% (inactive) | 3.54% (inactive)
